Source: PubChem BioAssay (NCI)
Compounds without any hit were thinned out: in the full panel of roughly 83,000, 20% have a hit.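 48-hour exposure, single concentration, 96-well plates; percent growth endpoint where 0 means no net growth. Active: below 10.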 The source made the active and inactive calls.

System: HL-60(TB) leukemia
Assay: NCI-60 one-dose screen, 48 h (100 = growth as untreated, 0 = no growth, -100 = all killed)
Conditions: 10 µM unless noted

Row | Compound | growth
1 | O=C1c2ccccc2C(=O)c2c(O)c(Cl)cc(O)c21 | 122% (inactive)
2 | COc1cc(NC(C)CCCN)c2ncccc2c1Sc1ccc(Cl)cc1 (stereo not drawn) | 81.3% (inactive)
3 | Cc1ccc(-n2nc3c(c(C#N)c2=O)CC(c2ccccc2[N+](=O)[O-])C([N+](=O)[O-])=C3O)cc1 (stereo not drawn) | 91.6% (inactive)
